Assay outcomes: PubChem, National Center for Advancing Translational Sciences (NCATS)
A selection: hits, their analogues and other compounds. The true share with any hit is near 7.3%.
FMDV inh: High Throughput Screening for Foot and Mouth Disease Virus Antivirals; FMDV antiviral cell-based qHTS; Potency, µM (highest dose often 57.9 µM), without a hit: top-dose activity change, negative = inhibition, hits mostly inhibitors; 1.2% of 410,000 active; AID 1159524, 2015; calls by dose curve; tested in HEK293T cells; note: read-out not given here; potency is the fitted concentration of half-maximal effect; nearly all actives have a fitted effect of over 45% in size
Vaccinia mCherry: qHTS for Stage-Specific Inhibitors of Vaccinia Orthopoxvirus: mCherry Reporter Primary qHTS. AID 720579, 2013. 0.63% of 310,000 active. Vaccinia virus mCherry reporter infection, fluorescence. Potency, µM (series often up to 36.5 µM), inactives show top-dose activity change, negative = inhibition, actives largely listed as inhibitors; calls by dose curve; tested in A549 cells; note: potency is the fitted concentration of half-maximal effect; nearly all actives have a fitted effect of over 35% in size
HCMV antiviral: qHTS Assay for inhibitors of the human cytomegalovirus (HCMV). HFF cells, HCMV-luciferase reporter, 72 h; hits give low values. activity change, negative = inhibition, % at 57.5 µM. 4.5% of 410,000 active. AID 1259415, 2018; in the data active = activity change below about -60%; inconclusive = no clear call, values can overlap the other calls; inactive = above about -39%
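Screen run at 2 compound doses on HFFs infected with reporter HCMV, MOI 1 PFU/cell. Luciferase activity from cell lysates at 72 h post infection gave inhibition relative to buffer-only and Salinomycin wells.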
HCV inhibitor: qHTS Assay for Inhibitors of Hepatitis C Virus (HCV). Huh7.5.1 HCVcc-Cre infection, luciferase reporter, 44 h. Potency, µM (titrated, usually from 41.8 µM), for the others: top-dose activity change, negative = inhibition, usual class: inhibitors. 3.4% of 340,000 active. AID 651820, 2012; active = well fitted inhibition curve with a large enough effect; inconclusive = small, poorly fitted or top-dose-only effect, or another doubt; inactive = no such curve, though single readings can be large or run the other way; note: potency is the fitted concentration of half-maximal effect
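Cells (1,000/well) were plated 4 h before compound, then infected with HCVcc-Cre virus (~0.5 moi). After 44 h further culture, infection was read as luciferase luminescence following a 15 min substrate incubation at room temperature.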
VACV Venus inh: qHTS for Stage-Specific Inhibitors of Vaccinia Orthopoxvirus: Venus Reporter Primary qHTS; Vaccinia virus Venus reporter expression, fluorescence; AID 720580, 2013; 0.46% of 330,000 active; Potency, µM (series often up to 36.5 µM), inactives show at the highest dose activity change, negative = inhibition, hits mostly inhibitors; calls by dose curve; tested in A549 cells; note: potency is the fitted concentration of half-maximal effect; nearly all actives have a fitted effect of over 30% in size
An asterisk follows results filed as active; i = inactive; ? = inconclusive; nt = no result given; ! = not active in a repeat; [ ] = another dose, or the depositor's remark. % is set by controls: 0 for no effect and ±100 for the full control effect.

SMILES | FMDV inh | Vaccinia mCherry | HCMV antiviral | HCV inhibitor | VACV Venus inh
O=C(Nc1cc(F)ccc1F)C1CCN(C(=O)c2cnn(-c3ccccc3)c2-n2cccc2)CC1 | -28% | -15% | 10 | nt | -9%
Cc1ccc(C(C)C)c(OCC(O)CN2CCc3ccccc3C2)c1 (stereo unspecified) | ? | 10µM* | -17 | ? | ?
Cn1c(CCN2CCN(c3ccccn3)CC2)nc2cc(NC(=O)COc3ccc(Cl)cc3)ccc21 | 11µM* | nt | -97* | 2.2µM* | nt
O=C(COc1ccc(-c2nnco2)cc1)Nc1ccc(C(F)(F)F)cc1 | -23% | i | -75* | ? | -7%
COc1cccc(/C=C/C(=O)Nc2ccc3nc(N4CCN(C)CC4)cc(C)c3c2)c1OC | -23% | -20% | -106* | nt | -20%
COc1ccc(CNC(=O)c2cc(-c3cccs3)nc3ccccc23)c(OC)c1 | ? | -9% | 4 | nt | 5%
C=CCC[C@H](Cc1ccc(F)cc1)C(=O)OC[C@H](Cc1c[nH]c2ccccc12)NC(=O)[C@@H](CC=C)CC(=O)N(CCO)Cc1ccccc1 | 40µM* | ? | 81 | ? | 11µM*
CCCc1nnc(NC(=O)CCC(=O)N2CCN(Cc3ccc(OC)c(F)c3)CC2)s1 | ? | nt | -76* | ? | nt
COC(=O)[C@]1(C)N[C@H](CN(C)C(=O)Nc2ccc(C)cc2)[C@@H]2C(=O)N(C)C(=O)[C@@H]21 | -3% | -10% | 1 | 1µM* | -5%
S=C(NN=C(c1ccccc1)c1ccccn1)N(Cc1ccccn1)Cc1ccccn1 | -20% | 2.5µM* | -97* | 1.3µM* | ?
O=C(C1=C[C@H](c2csc3ccccc23)C[C@H](OCc2ccc(CO)cc2)O1)N1CCN(Cc2ccc3c(c2)OCO3)CC1 | ? | ? | -25 | 8.9µM* | ?
O=C(Cc1ccccc1)N1CCNCC1 | 8% | -13% | -17 | 3% | -7%
COc1ccc(N(Cc2nc3ccccc3[nH]2)Cc2nnnn2-c2c(C)cccc2C)cc1 | nt | nt | 28 | nt | nt
CCN1CCN(Cc2ccc(NC(=O)c3ccc(C)c(NC(=O)C(=O)c4c[nH]c5ccccc45)c3)cc2C(F)(F)F)CC1 | ? | 11µM* | -101* | ? | 10µM*
O=c1[nH]c(=S)[nH]cc1Oc1ccc(Cl)cc1Cl | -11% | i | -97* | 2% | -10%
Cc1cc(C)c2c(=O)nc(SCc3ccccc3C)n(C3CC3)c2n1 | 0% | -10% | 3 | nt | -23%
O=S(=O)(Nc1ccc(-c2nc3ccccc3o2)cc1)c1ccccc1 | 47% | nt | -15 | -7% | nt
N#Cc1cccnc1N1CCN(C(=O)c2cccc3c2C(=O)c2ccc(Cl)cc2S3(=O)=O)CC1 | -10% | i | 32 | 13µM* | -9%
CCCCCOc1ccc(Br)cc1CSC(=N)N | 16µM* | ? | -98* | 7.9µM* | 11µM*
COC(=O)c1ccc(NC(=O)c2cc(-c3ccncc3)nc3ccccc23)cc1 | -16% | nt | 0 | 10µM* | nt
Cc1cc(O)c(Sc2ncn[nH]2)cc1NS(=O)(=O)c1ccc(Cl)cc1 | -12% | -27% | -2 | 16% | -16%
O=C(Nc1cccnc1Cl)c1cc([N+](=O)[O-])ccc1Cl | -14% | -19% | -75* | -16% | -8%
O[C@@H]1CN(Cc2ccc(-n3cccn3)cc2)CC[C@H]1N1CCN(c2ccccc2F)CC1 | ? | nt | ? | 8.9µM* | nt
CCOC(=O)Cn1c(=O)n(CC2CCCO2)c2nc(-c3ccc(CC)cc3)nc(C(N)=O)c21 (stereo unspecified) | ? | -28% | 5 | nt | -22%
Cc1ccc(N(CC(=O)N2CCN(c3cccc(C)c3C)CC2)S(=O)(=O)c2c(C)nn(C)c2C)cc1 | 9% | -25% | -19 | nt | -24%
SMILES | FMDV inh | Vaccinia mCherry | HCMV antiviral | HCV inhibitor | VACV Venus inh
O=C(C1=C[C@H](c2ccc(Br)cc2)C[C@H](OCCCCO)O1)N1CCN(Cc2ccc3c(c2)OCO3)CC1 | -29% | ? | nt | ? | ?
CCOc1ccc(NC(=O)C2CCCN(S(=O)(=O)c3cccc4nonc34)C2)cc1 (stereo unspecified) | -14% | 7% | -21 | nt | 12%
CCN(CC)c1ccc(/C=C(/C#N)c2nc3ccccc3[nH]2)c(OC(C)C)c1 | 33% | nt | -35 | 2µM* | nt
Cc1cnc(CNc2nc(-c3ccc(N(C)C)cc3)nc3ccccc23)cn1 | 39% | 11µM* | nt | nt | ?
O=C(CN1CCN(c2ccccn2)CC1)N1c2ccccc2CCc2ccccc21 | -26% | nt | -19 | -22% | nt
COc1ccc(C(=O)N/N=C\c2ccc(OC)c(COc3ccccc3Br)c2)c(OC)c1 | -23% | nt | -18 | 18µM* | nt
CCc1ccc(/C=C2\SC(=S)N(CCCC(=O)NC3=NCCS3)C2=O)cc1 | 14µM* | -6% | -74* | nt | -16%
COc1cccc(C2=C(C(C)=O)Sc3nncn3N2C(C)=O)c1 | -2% | -27% | ? | nt | ?
Cc1ccc(CCNC(=O)C(C)n2nc(C)c3c(C)n(-c4ccccc4)nc3c2=O)cc1 (stereo unspecified) | 10% | -10% | -31 | -13% | -11%
Cc1cc(C)cc(OCC(=O)NNC(=O)c2ccccn2)c1 | -12% | nt | -97* | ? | nt
COc1ccc(Nc2oc(-c3ccc(COc4ccccc4C)o3)nc2C#N)cc1 | ? | -26% | -7 | nt | -25%
O=c1c2ccc(F)cc2sn1-c1ccccc1 | -2% | i | -30 | nt | -25%
COCCCNC(=S)N1CCCN(c2nc3cc(C)ccc3cc2C#N)CC1 | 6% | nt | ? | ? | nt
COc1ccc(N2C(=O)/C(=C/c3ccc(C)o3)C(=O)NC2=S)cc1 | ? | nt | 34 | 11% | nt
COc1ccc(Nc2ncc(C(=O)N3CCN(c4ccc(OC)cc4)CC3)c3ccccc23)cc1 | -15% | -23% | -31 | nt | -24%
CCN1CCN(CCCNC(=O)c2cc3c(s2)-c2c(C)cccc2OC3)CC1 | 0% | ? | -2 | nt | ?
COc1ccc2c(c1)CC/C(=C\Nc1ccc3c(c1)OCO3)C2=O | nt | -25% | -8 | 7.1µM* | -10%
Cc1ccc(NC(=O)C2CCCN2S(=O)(=O)c2cccc3cccnc23)cc1 (stereo unspecified) | 7% | i | 1 | nt | -13%
CCOC(=O)c1c(NC(=O)COC(=O)Cc2ccccc2[N+](=O)[O-])sc(C(=O)N(C)C)c1C | -12% | -14% | -3 | 10µM* | -10%
Cc1cnc(-n2ncc(C(=O)NCCN3CCOCC3)c2C(C)C)nc1-c1ccc(F)cc1 | 9% | -3% | nt | nt | -2%
Cc1cc(OC2CCCCC2)nc(NCc2ccccc2)n1 | -20% | -8% | -1 | 8% | -3%
[O-]/[N+](=C/c1ccc(F)cc1)c1ccccc1 | 0% | nt | -80* | 9% | nt
O=C(NC1CCCC1)C(c1ccc(F)cc1)N(Cc1ccc(F)cc1)C(=O)CCl (stereo unspecified) | ? | -16% | -67* | ? | -11%
COc1ccc(CN(C)c2ccc(-c3nc(C)no3)cc2[N+](=O)[O-])cc1 | ? | -18% | -8 | nt | -18%
CN(Cc1ccco1)c1ncnc2ccc(-c3ccc4c(ccn4C)c3)cc12 | -27% | nt | -99* | nt | nt
CC(=O)c1ccc(N2CCN(c3ccc(S(=O)(=O)NCCN(C)C)cc3[N+](=O)[O-])CC2)cc1 | -4% | nt | 4 | ? | nt
O=C(Nc1cccc2c1CCCC2)c1cc([N+](=O)[O-])ccc1Cl | ? | -5%[1.46 µM] | -105* | ? | -24%
